# Assay results: PubChem BioAssay (NCI)
# The panel holds about 83,000 compounds, 20% with a hit somewhere; the sample as a whole holds those more often.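 Testing used 96-well plates and a 48-hour single-concentration exposure. Example: -40 means 40% of the starting cells died.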 Values without a mark were called inactive. The source made the active and inactive calls. The calls were made as follows: active = growth percent below 10; inactive = the rest.
# Columns and labels:
# Assay in all cases: NCI-60 one-dose screen, 48 h (100 = growth as untreated, 0 = no growth, -100 = all killed)
# Conditions in all cases: 10 µM
# 786-0 renal = test system: 786-0 renal
# MALME-3M melanoma = test system: MALME-3M melanoma
# UACC-257 melanoma = test system: UACC-257 melanoma
# SN12C renal = test system: SN12C renal
# TK-10 renal = test system: TK-10 renal
# ACHN renal = test system: ACHN renal
# CAKI-1 renal = test system: CAKI-1 renal
# A498 renal = test system: A498 renal
# RPMI-8226 leukemia = test system: RPMI-8226 leukemia
# OVCAR-8 ovarian = test system: OVCAR-8 ovarian
# OVCAR-4 ovarian = test system: OVCAR-4 ovarian
# SK-OV-3 ovarian = test system: SK-OV-3 ovarian
# IGROV1 ovarian = test system: IGROV1 ovarian
# OVCAR-3 ovarian = test system: OVCAR-3 ovarian
# BT-549 breast = test system: BT-549 breast
# MDA-MB-435 melanoma = test system: MDA-MB-435 melanoma
# MCF7 breast = test system: MCF7 breast
# HCT-116 colon = test system: HCT-116 colon
# HCC-2998 colon = test system: HCC-2998 colon
# KM12 colon = test system: KM12 colon
SMILES,growth (786-0 renal),growth (MALME-3M melanoma),growth (UACC-257 melanoma),growth (SN12C renal),growth (TK-10 renal),growth (ACHN renal),growth (CAKI-1 renal),growth (A498 renal),growth (RPMI-8226 leukemia),growth (OVCAR-8 ovarian),growth (OVCAR-4 ovarian),growth (SK-OV-3 ovarian),growth (IGROV1 ovarian),growth (OVCAR-3 ovarian),growth (BT-549 breast),growth (MDA-MB-435 melanoma),growth (MCF7 breast),growth (HCT-116 colon),growth (HCC-2998 colon),growth (KM12 colon)
N#C[Se]CC(=O)Nc1cccc(C(F)(F)F)c1,-54% (active),-95.3% (active),-33.3% (active),-78.1% (active),-79.8% (active),-38% (active),-72.1% (active),-69.6% (active),10.2%,-49.9% (active),36.8%,14%,-64.5% (active),-13.7% (active),-90.2% (active),-18.1% (active),6% (active),-66.8% (active),54.7%,41.5%
O=C(/C=C/c1ccc(Cl)cc1)c1nc2ccccc2n1Cc1ccc(F)cc1,5.13% (active),49.9%,51.4%,19.7%,58.1%,23.5%,41.8%,125%,-20.2% (active),17.1%,58.8%,78.1%,29%,22.7%,2.95% (active),12.1%,9.25% (active),3.49% (active),32.5%,24.9%
CC[C@@]12CC(C(=O)OC)=C3Nc4cc5c(cc4[C@@]34CCN(C[C@H]3O[C@H]31)[C@@H]24)[C@@H]1[C@H](O5)[C@@H](O)[C@@]2(CC)CC(C(=O)OC)=C3Nc4cc(OC)ccc4[C@@]34CCN1[C@@H]24,22.2%,21%,54.3%,27.1%,16.2%,17.8%,12.9%,-15.3% (active),0.732% (active),25.5%,5.36% (active),14.4%,2.51% (active),7.91% (active),-16.9% (active),9.48% (active),2.22% (active),-0.466% (active),-65% (active),10.2%
COc1ccc2cc([C@H](C)C(=O)[Se]CCC#N)ccc2c1,-83.9% (active),-44.7% (active),-76.9% (active),-16.8% (active),-90.4% (active),-50% (active),-94% (active),-71.1% (active),-17.8% (active),-82.9% (active),-44.3% (active),-70.6% (active),-51.7% (active),-61% (active),-8.75% (active),-69.7% (active),-8.25% (active),-62% (active),10.1%,5.84% (active)
O=C(/C=C/c1ccco1)c1nc2ccccc2n1Cc1ccc(F)cc1,67.6%,59.9%,62.7%,79.2%,92.1%,79.1%,57.6%,93.4%,25.2%,70.1%,48%,85.5%,52.5%,46.3%,59.7%,77%,8.93% (active),59.3%,57%,50.8%
O=C(/C=C/c1ccc(F)cc1)c1nc2ccccc2n1Cc1ccc(F)cc1,-31.5% (active),-23.8% (active),25.6%,21.9%,12.2%,-45.4% (active),43.9%,112%,-27.1% (active),2.66% (active),56.8%,70.4%,14.9%,22.9%,-23.8% (active),-37.9% (active),7.32% (active),-56.9% (active),-78.9% (active),-4.81% (active)
COC(=O)C[C@](O)(CCC(C)C)C(=O)O[C@H]1C(OC)=C[C@@]23CCCN2CCc2cc4c(cc2[C@@H]13)OCO4,-16.1% (active),-45.1% (active),-30.9% (active),-14.9% (active),-16.4% (active),-23.3% (active),-28.4% (active),-19% (active),-19.5% (active),-38.8% (active),-22.7% (active),-8.41% (active),-19.3% (active),-36.9% (active),-33.7% (active),-32.6% (active),-17% (active),-20.4% (active),-62.4% (active),-22.3% (active)
O=C(/C=C/c1ccc(Cl)cc1Cl)c1nc2ccccc2n1Cc1ccc(F)cc1,19.8%,69.1%,66.3%,60.4%,93.6%,48.7%,53.3%,94.8%,-31.1% (active),56%,63.2%,103%,47%,31.7%,24.4%,43.9%,5.98% (active),7.22% (active),27.3%,53%
C#CC[Se]C(=O)c1ccc2n[se]nc2c1,63.4%,41.5%,59.3%,56.3%,65.1%,35.6%,71.3%,95.3%,21.3%,74.9%,74.5%,95.4%,77.7%,46.2%,52.1%,85.9%,31.6%,-27.1% (active),95.8%,95.2%
CC1=C(CCC=O)C2=C(C)C3(CC3)[C@@](C)(O)C(=O)C2=C1,-48.9% (active),-96% (active),-92.1% (active),-82.3% (active),-91.6% (active),-100% (active),-100% (active),-56.8% (active),1.91% (active),-73.4% (active),-97.4% (active),-62% (active),-79.5% (active),-77.6% (active),-23% (active),-88.8% (active),-44.2% (active),-63.9% (active),-91.6% (active),-72.9% (active)
C#CCCCN(CCNc1ccnc2cc(Cl)ccc12)C(=O)CCC(=O)O[C@@H]1O[C@@H]2OC3(C)CC[C@H]4[C@H](C)CC[C@@H]([C@H]1C)[C@@]24OO3,46.9%,20.3%,29.3%,36.1%,50.1%,29.4%,41.4%,96%,24.9%,17%,41.3%,79.3%,41.1%,25.7%,37.3%,21.2%,14.2%,19.4%,20.7%,27.7%
O=C(/C=C/c1ccccc1Cl)c1nc2ccccc2n1Cc1ccc(F)cc1,-95.3% (active),-80% (active),-61.1% (active),-89.4% (active),-44.2% (active),-88% (active),-40.5% (active),62.5%,-29.7% (active),-66.1% (active),4.42% (active),8.31% (active),-78.1% (active),-50.8% (active),-92.2% (active),-46.7% (active),-59.3% (active),-96.3% (active),-99.7% (active),-60.5% (active)
Cc1c2oc3c(C)ccc(C(=O)N[C@@H]4C(=O)N[C@H](C(C)C)C(=O)N5CCC[C@H]5C(=O)N(C)CC(=O)N(C)[C@@H](C(C)C)C(=O)OC4C)c3nc-2c(C(=O)N[C@@H]2C(=O)N[C@H](C(C)C)C(=O)N3CC(=O)C[C@H]3C(=O)N(C)CC(=O)N(C)[C@@H](C(C)C)C(=O)OC2C)c(N)c1=O (stereo not given in full),19%,-14.5% (active),-28% (active),6.6% (active),5.82% (active),2.84% (active),8.23% (active),-68.7% (active),-13.1% (active),0.349% (active),21%,7.97% (active),17%,6.77% (active),-9.76% (active),-66.1% (active),1.42% (active),22.3%,-20% (active),2.23% (active)
C=CC[Se]C(=O)c1ccc(C(=O)[Se]CC=C)s1,-96.3% (active),-47.7% (active),-78.4% (active),-55.8% (active),-80% (active),-45.6% (active),-83.9% (active),-5.42% (active),-26.8% (active),-80.5% (active),-67.6% (active),-95.2% (active),-78.9% (active),-92.9% (active),-92.3% (active),-82.8% (active),-55.4% (active),-77.9% (active),-85.7% (active),-85.1% (active)
COCCOCCOCCOc1ccc(-n2cc(CCCN(CCNc3ccnc4cc(Cl)ccc34)C(=O)CCC(=O)O[C@@H]3O[C@@H]4OC5(C)CC[C@H]6[C@H](C)CC[C@@H]([C@H]3C)[C@@]46OO5)nn2)cc1,47%,-61.2% (active),13.1%,52.2%,52.5%,47.1%,39.7%,94.9%,26.3%,20.9%,45.7%,76.1%,44.8%,35.3%,4.88% (active),24.8%,22.2%,15.5%,67.2%,28.6%
